Unmarked numbers belong to inactive results. The rule behind the calls is not given here.
target: Pantothenate synthetase (Mycobacterium tuberculosis (strain ATCC 25618 / H37Rv)) (UniProt P9WIL5); assay: Coupled enzyme confirmation of inhibitors against recombinant Mtb PanC (AID 375); conditions: coupled enzyme assay; at 10 µM, active compounds read high;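 note: 0% = full reaction with vehicle and 100% = no enzyme background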
Sequence (P9WIL5 whole entry, looked up): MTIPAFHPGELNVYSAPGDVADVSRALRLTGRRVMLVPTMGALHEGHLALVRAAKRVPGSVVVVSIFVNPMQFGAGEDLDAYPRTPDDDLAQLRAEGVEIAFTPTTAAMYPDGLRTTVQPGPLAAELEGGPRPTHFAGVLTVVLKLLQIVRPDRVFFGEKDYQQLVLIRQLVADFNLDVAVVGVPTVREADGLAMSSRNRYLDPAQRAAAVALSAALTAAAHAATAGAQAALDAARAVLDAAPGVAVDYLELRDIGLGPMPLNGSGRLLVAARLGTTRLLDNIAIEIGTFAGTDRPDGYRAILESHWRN

Structure (SMILES) | inhibition [%]
CC(=O)N(CCc1ccccc1C)Cc1cc2cc3c(cc2[nH]c1=O)OCO3 | 7
Cc1cccc2c1nc(-c1ccccc1)n1cnnc21 | 0
CCOC(=O)C1CCN(c2c(Nc3ccc4c(c3)OCCO4)c(=O)c2=O)CC1 | 0
CCOC(=O)C1=C(N)OC2=C(C(=O)CC(C)(C)C2)C1c1ccco1 (stereo not given) | 5
Cc1ccc2c(C)nc(Nc3nc(CSc4nnnn4-c4ccccc4)cc(=O)[nH]3)nc2c1 | 11
COC(=O)C1=C(C)NC(C)=C(C(=O)OC)C1c1cc2cc(C)ccc2[nH]c1=O | 3
O=C(NC1CCCCCC1)c1c(F)c(F)c(F)c(F)c1F | 4
C/C=C(\CS(=O)(=O)c1ccccc1)S(=O)(=O)c1ccccc1 | 0
COc1cc(C(=O)OCc2cc3ccccc3[nH]c2=O)cc(OC)c1OC | 4
NC(=O)c1cc(-c2ccccc2)nc(Oc2ccccc2)n1 | 1
N#Cc1cc2c(nc1SCC(=O)N1CCCCC1)CCCC2 | 0
O=C(Nc1cccc(OCC(=O)N2CCOCC2)c1)C1CCCCC1 | 0
c1ccc(Cn2nnc3c(N4CCC5(CC4)OCCO5)ncnc32)cc1 | 0
CCSc1ccccc1C(=O)NCc1ccc(S(N)(=O)=O)cc1 | 0
Cc1ccc(C)c(/C(O)=C2\C(=O)C(=O)N(CCCN3CCOCC3)C2c2cccnc2)c1 (stereo not given) | 2
CCN(CC)c1ccc(NC(=O)c2cncc(Br)c2)cc1 | 0
CC(C)(C)NC(=O)Cn1nnc(-c2cccs2)n1 | 5
Cc1cc(C)n(CC(=O)O)n1 | 0
CCOc1ccc(N(CC(=O)Nc2ccc(C)c(C)c2)S(=O)(=O)c2c(C)noc2C)cc1 | 0
C=CCOc1ccc(C2/C(=C(\O)c3c(C)[nH]c(C(=O)OC)c3C)C(=O)C(=O)N2CCN(C)C)cc1 (stereo not given) | 0

Structure (SMILES) | inhibition [%]
COC(=O)c1ccc(COc2ncnc3c(Cl)cc(Cl)cc23)o1 | 0
COc1ccc(C)cc1-n1nnnc1SCC(=O)NC(=O)NCc1ccco1 | 11
CC1CCN(c2oc(-c3ccccc3F)nc2C#N)CC1 | 4
COc1ccc(N2C(=O)c3cccc4cccc(c34)C2=O)nn1 | 0
O=C(Nc1cc(Cl)ccc1Cl)c1noc2c1CCCC2 | 2
O=C(OCc1ccc2c(c1)OCO2)c1ccc(S(=O)(=O)N2CCCCC2)cc1 | 0
CCc1nc(N[C@@H](Cc2c[nH]c3ccccc23)C(=O)O)c2oc3ccccc3c2n1 | 13
O=C(Cn1cnc2sc(-c3ccccc3)cc2c1=O)N1CCOCC1 | 9
C=CCN(C(=O)CNS(=O)(=O)c1ccccc1)C(C(=O)NCCOC)c1ccncc1 (stereo not given) | 0
Cc1ccc(-c2nn3c(=O)c(C)nnc3s2)cc1 | 0
CCN(CCO)C(=O)CC(c1ccccc1)c1cc(Br)ccc1O (stereo not given) | 5
COCCNC(=O)C(C)N(c1ccc(Oc2ccccc2)cc1)S(C)(=O)=O (stereo not given) | 0
Cc1cc(C)n(-c2nnc(C)n2/N=C/c2ccccc2F)n1 | 9
CCc1nc(N)nc(N)c1-c1ccc(Cl)cc1 | 0
Cc1onc(-c2ccccc2)c1C(=O)NCCN1CCOCC1 | 3
CC(=O)NCCn1ccc2ccccc21 | 0
CCCCOc1ccc(C(=O)CCN2CCCCC2)cc1 | 9
Cc1nn(C)c(C)c1CN(C)C(=O)c1cc2nc(-c3ccco3)cc(C(F)(F)F)n2n1 | 0
CCN1CCN(C(=O)C2CCN(C(=O)c3cc4sccc4n3CC)CC2)CC1 | 14
O=C(O)c1[nH]c2ccc(Cl)cc2c1CC(=O)N1CCN(C(=O)c2ccco2)CC1 | 2
